Assay outcomes: PubChem, National Center for Advancing Translational Sciences (NCATS)
Most compounds without a hit are left out; they make up all but 21% or so of the library.
Pf growth 96h = Primary qHTS for delayed death inhibitors of the malarial parasite plastid, 96 hour incubation; P. falciparum luciferase reporter growth, 96 h; Potency, µM (titrated, usually from 28.7 µM), for the others: at the top dose activity change, negative = inhibition, most hits filed as inhibitors; 320,000 compounds, 6.9% hits; AID 504834, 2011; note: potency is the fitted concentration of half-maximal effect; % is set by controls: 0 for no effect and ±100 for the full control effect
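Two-generation exposure (96 h) targets delayed-death phenotype. Reporter parasites carrying integrated firefly luciferase, in red cells at 2% hematocrit and 0.05% parasitemia final, kept at 37 C, 5% CO2; luminescence loss indicates inhibition.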
Cycloheximide cs = Cycloheximide Counterscreen for Small Molecule Inhibitors of Shiga Toxin | max response, % | cell reporter, cycloheximide protein synthesis inhibition counterscreen | 300,000 compounds, 12% hits | AID 2314, 2010; in the data active = max response mostly above about 13%, no sharp cut-off; inactive = mostly below about 14%; note: read at 38.3 µM for the half of the compounds with a filed dose; 0% is about no effect
Shiga toxin inh = A qHTS for Small Molecule Inhibitors of Shiga Toxin | Vero cells, Shiga toxin protein synthesis inhibition reporter | inhibition, % at 38.7 µM | 290,000 compounds, 9.2% hits | AID 2315, 2010; in the data active = inhibition mostly above about 28%, no sharp cut-off; inactive = mostly below about 43%; note: 0% is about no effect
FBPA Giardia inh = qHTS Assay for Inhibitors of Fructose-1,6-bisphosphate Aldolase from Giardia Lamblia; 290,000 compounds, 0.71% hits; purified Giardia FBPA; Potency, µM (doses to about 59.6 µM), without a hit: at the top dose activity, negative = inhibition, most hits filed as inhibitors; A8B2U2; note: potency is the fitted concentration of half-maximal effect; % is set by controls: 0 for no effect and ±100 for the full control effect; nearly all actives have a fitted effect of over 55% in size
Target sequence (A8B2U2 whole entry, looked up): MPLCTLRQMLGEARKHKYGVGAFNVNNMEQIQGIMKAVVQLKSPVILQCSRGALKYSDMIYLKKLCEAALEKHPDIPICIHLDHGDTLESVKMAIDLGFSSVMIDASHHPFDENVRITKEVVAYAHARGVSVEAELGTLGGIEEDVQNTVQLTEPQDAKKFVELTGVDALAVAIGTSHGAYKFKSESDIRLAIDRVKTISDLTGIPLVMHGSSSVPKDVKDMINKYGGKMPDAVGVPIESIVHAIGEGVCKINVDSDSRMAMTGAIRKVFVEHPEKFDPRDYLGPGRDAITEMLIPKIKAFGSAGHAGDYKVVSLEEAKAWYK
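Giardia FBPA (40 nM reagent) was preincubated 10 min at RT with compound (up to 57.5 uM final), then substrate plus GAPDH/TPI/NAD/arsenate coupling system with diaphorase/resazurin was added; resorufin fluorescence (525/598 nm) was read after 20 min.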
Pf growth 48h = Primary qHTS for delayed death inhibitors of the malarial parasite plastid, 48 hour incubation; Potency, µM (top dose mostly 28.7 µM), without a hit: top-dose activity change, negative = inhibition, hits mostly inhibitors; AID 504832, 2011; 310,000 compounds, 5.9% hits; P. falciparum luciferase growth in erythrocytes, 48 h; note: potency is the fitted concentration of half-maximal effect; % is set by controls: 0 for no effect and ±100 for the full control effect
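Parasite viability was followed by luminescence of a genomically integrated firefly luciferase. Cultures held 0.1% parasitemia at 2% hematocrit (final), incubated under 5% CO2 at 37 C.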
NS1 function inh = qHTS Assay for Inhibitors of Influenza NS1 Protein Function; Potency, µM (top dose mostly 46.1 µM), for the others: at the highest dose activity, positive = more growth; 270,000 compounds, 0.4% hits; AID 2326, 2010; calls by dose curve; note: potency is the fitted concentration of half-maximal effect; actives are rising curves; nearly all actives have a fitted effect of over 50% in size
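Growth recovery, yeast-based: influenza A NS1 expressed in S. cerevisiae causes slow growth, and suppressors are detected by OD600. The parent strain without NS1 is used as positive control.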
* marks the source's active call; other numbers are inactive results; [ ] = dose if it differs, or a comment. Unless noted, calls come from the whole dose curve; as a rule, active = well fitted curve in the direction sought with a large enough effect; inconclusive = small, poorly fitted or top-dose-only effect, or another doubt; inactive = no such curve, though single readings can be large; an effect the other way counts as inactive or inconclusive.

Results for CCOC(=O)CCc1nc2ccccc2[nH]c1=O ?
Pf growth 96h: -18%; Cycloheximide cs: -1; Shiga toxin inh: -11; FBPA Giardia inh: 0%; Pf growth 48h: 4%; NS1 function inh: -3%

How did CN(C)CCCNC(=O)c1ccc(-c2cc(O)c3ncccc3c2)cc1 do in these assays?
Pf growth 96h: 6.6µM*; Pf growth 48h: 10µM*

What do the screens show for `C=CC[C@@H]1/C=C(\C)C[C@H](C)C[C@H](OC)[C@H]2O[C@@](O)(C(=O)C(=O)N3CCCC[C@H]3C(=O)O[C@H](/C(C)=C/[C@@H]3CC[C@@H](O)[C@H](OC)C3)[C@H](C)[C@@H](O)CC1=O)[C@H](C)C[C@@H]2OC`?
Pf growth 96h: 1.5µM*; Cycloheximide cs: -3; Shiga toxin inh: -6; FBPA Giardia inh: -18%; Pf growth 48h: 1.7µM*

Results for NC1=NCCCC1 ?
FBPA Giardia inh: 10%

Results for CC1=C(C(=O)OCc2ccc3c(c2)OCO3)C(c2ccccc2)NC(=O)N1 (stereo not given) ?
Pf growth 96h: -18%; Cycloheximide cs: -5; Shiga toxin inh: -26; FBPA Giardia inh: 1%; NS1 function inh: -22%

What do the screens show for `CCCNc1c(NS(=O)(=O)c2cccc(C#N)c2)c(=O)oc2ccccc12`?
Pf growth 96h: -19%; Cycloheximide cs: -3; Shiga toxin inh: 2; FBPA Giardia inh: 22%; Pf growth 48h: 12%; NS1 function inh: 1%

Results for O=C(O)c1cc(-c2ccc(Cl)cc2)n(-c2ccc(Cl)cc2)n1 ?
Pf growth 96h: 6%; Cycloheximide cs: 3; Shiga toxin inh: 5; FBPA Giardia inh: 3%; Pf growth 48h: inactive

Results for Nc1ccccc1-c1nnc(SCc2ccccc2Cl)[nH]c1=O ?
Cycloheximide cs: 17; Shiga toxin inh: 48; FBPA Giardia inh: 10%; Pf growth 48h: inconclusive; NS1 function inh: -71%

How did Cc1ccc(NC(=O)CN2C(=O)N/C(=C/c3cc(C)n(-c4ccc(C(=O)O)cc4)c3C)C2=O)cc1 do in these assays?
Pf growth 96h: inconclusive; Cycloheximide cs: 33; Shiga toxin inh: 84*; FBPA Giardia inh: -12%; Pf growth 48h: -19%

How did COc1cc(/C=N/N=C(/N)c2nonc2N)cc(Br)c1OCc1cccc(C)c1 do in these assays?
Cycloheximide cs: 21*; Shiga toxin inh: 23; FBPA Giardia inh: -3%; Pf growth 48h: inconclusive; NS1 function inh: 1%

What do the screens show for `O=S(=O)(Nc1cccc(-c2cn3c(n2)SCC3)c1)c1ccccc1`?
Pf growth 96h: -22%; Cycloheximide cs: -2; Shiga toxin inh: -7; Pf growth 48h: -10%; NS1 function inh: 3%

How did O=[N+]([O-])c1ccc2nc(-c3ccccc3)oc2c1 do in these assays?
Pf growth 96h: 9%; Cycloheximide cs: 26*; Shiga toxin inh: 71*; FBPA Giardia inh: 0%; Pf growth 48h: 350%

Results for COc1ccccc1NC(=O)CN1CCN(CC(=O)Nc2ccc(F)cc2)CC1 ?
Pf growth 96h: inconclusive; Cycloheximide cs: -3; Shiga toxin inh: -5; FBPA Giardia inh: -1%; Pf growth 48h: inconclusive; NS1 function inh: -1%

Results for COc1ccc(OCc2nc(C#N)c(N3CCN(c4ccc(OC)cc4)CC3)o2)cc1 ?
Pf growth 96h: 3%; Cycloheximide cs: 6; Shiga toxin inh: 32; FBPA Giardia inh: -6%; Pf growth 48h: inconclusive; NS1 function inh: 9%

How did COc1ccc2nc(C)cc(SCC(=O)N/N=C/c3ccccc3)c2c1 do in these assays?
Pf growth 96h: 4.1µM*; Cycloheximide cs: -3; Shiga toxin inh: -16; FBPA Giardia inh: -7%; Pf growth 48h: -21%; NS1 function inh: 16%

How did COc1cc(/C=N/N2CCOCC2)ccc1OCc1ccc(Cl)cc1 do in these assays?
Pf growth 96h: 30%; Cycloheximide cs: 37*; Shiga toxin inh: 82*; FBPA Giardia inh: -5%; Pf growth 48h: 6%

What do the screens show for `Oc1ccc(/C=N/Nc2cc(N3CCCC3)nc(N3CCCC3)n2)cc1`?
Pf growth 96h: 2.1µM*; Cycloheximide cs: 3; Shiga toxin inh: 12; FBPA Giardia inh: inconclusive; Pf growth 48h: inconclusive; NS1 function inh: 15%

How did Cc1ccc(-n2ncc(C(=O)NCC3CCN(C4CCCC4)C3)c2C2CCN(C(=O)OC(C)(C)C)CC2)cc1C (stereo not given) do in these assays?
Pf growth 96h: 2.3µM*; Cycloheximide cs: 18; Shiga toxin inh: -4; FBPA Giardia inh: -17%; Pf growth 48h: 13µM*; NS1 function inh: 3%

Results for COc1cc(OC)c(N(C)S(=O)(=O)c2cccc(C(=O)Nc3nnc(C4CC4)s3)c2)cc1Cl ?
Pf growth 96h: inconclusive; Cycloheximide cs: -5; Shiga toxin inh: -6; FBPA Giardia inh: 1%; Pf growth 48h: 13µM*; NS1 function inh: -4%

Results for COC(=O)c1ccccc1NC(=O)CSc1nc(Nc2ccccc2)nc(N2CCOCC2)n1 ?
Pf growth 96h: -10%; Cycloheximide cs: 4; Shiga toxin inh: 14; Pf growth 48h: 9.3µM*; NS1 function inh: inconclusive

How did COc1ccccc1NS(=O)(=O)c1cccc(C(=O)NN=C2CCCCCC2)c1 do in these assays?
Pf growth 96h: 3%; Cycloheximide cs: -3; Shiga toxin inh: -2; FBPA Giardia inh: -7%; Pf growth 48h: -9%; NS1 function inh: 5%

How did CCOC(=O)C1CCN(c2c(NCCC(C)C)c(=O)c2=O)CC1 do in these assays?
Pf growth 96h: 5%; Cycloheximide cs: 6; Shiga toxin inh: -11; FBPA Giardia inh: 2%; Pf growth 48h: -23%; NS1 function inh: 2%

How did CCCCN1C(N)=NC[C@H]1Cc1ccc(O)cc1 do in these assays?
Pf growth 96h: 4.7µM*; Cycloheximide cs: 5; Shiga toxin inh: -1; FBPA Giardia inh: 10%; Pf growth 48h: 9.3µM*; NS1 function inh: 2%

What do the screens show for `COc1cccc(OC)c1NC(=O)CN1CCN(C)CC1`?
Pf growth 96h: 7%; Cycloheximide cs: -2; Shiga toxin inh: 0; FBPA Giardia inh: inconclusive; NS1 function inh: 3%

What do the screens show for `Cc1ccccc1C(=O)Nc1cccc(-c2ccc(N3CCOCC3)nn2)c1`?
Pf growth 96h: 52%; Pf growth 48h: 68%

How did CCOc1ccc(-c2nc(-c3cccs3)c(CC(=O)O)s2)cc1OC do in these assays?
Pf growth 96h: 134%; Cycloheximide cs: 24*; Shiga toxin inh: 48; FBPA Giardia inh: 22%; Pf growth 48h: 41%

What do the screens show for `CSc1ccccc1NC(=O)CSc1nnc(CNC(=O)c2ccccc2F)n1C`?
Pf growth 96h: 4%; Cycloheximide cs: -4; Shiga toxin inh: -13; FBPA Giardia inh: 11%; Pf growth 48h: 0%; NS1 function inh: -13%

What do the screens show for `O=C(Cn1nc(Cc2ccncc2)c2ccccc2c1=O)Nc1cccnc1Cl`?
Pf growth 96h: -28%; Cycloheximide cs: -1; Shiga toxin inh: -4; FBPA Giardia inh: 0%; Pf growth 48h: -22%; NS1 function inh: -8%

What do the screens show for `COc1cc(/C=N/NC(=O)c2cccc(N3CCCC3=O)c2)ccc1O`?
Pf growth 96h: inconclusive; Cycloheximide cs: 24*; Shiga toxin inh: 46; Pf growth 48h: -2%; NS1 function inh: -1%
